Values without a mark were called inactive.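 The calls were made as follows: active = Lowers HeLa cell ATP signal, with fitted half-maximal potency at most twice the top tested dose in every run; inconclusive = runs disagree, or fits flat mid-range or poor; inactive = every run inactive, including signal rising.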

Max activity data for 7 molecules are collected here from PubChem BioAssay AID1117294 (Broad Institute, 2014).

The assay in a line: cervical carcinoma cell viability loss – CellTiter-Glo luminescence, dry powder, set 3, cytotoxicity control, dose response (AID 1117294). As to conditions: HeLa viability, ATP luminescence (CellTiter-Glo), 72 h.

Take `COc1ccc(C(=O)O)cc1S(=O)(=O)Nc1cccc(N2CCCCC2)c1C(F)(F)F`: the max activity was 15.2%.
With `O=S(=O)(O)c1ccc(N2N=C(c3ccccc3)CC2c2ccccc2)cc1` (stereo not drawn), the max activity (at 0.0015 µM) is -32.4%.
As for `COc1ccc(C(=O)O)cc1S(=O)(=O)Nc1cc(C(F)(F)F)ccc1N1CCOCC1`, the max activity (at 0.003 µM) is -16.9%.
With `COc1ccc(C(=O)O)cc1S(=O)(=O)Nc1cc(C(F)(F)F)ccc1N1CCCCC1`, the max activity by setting is: (at 0.0235 µM) -13.4%; (at 12 µM) -15.9%.
With `COc1ccc(C(=O)O)cc1S(=O)(=O)Nc1cc(C(F)(F)F)ccc1N(C)C`, the max activity (at 6 µM) was -19%.
Regarding `COc1ccc(C(=O)O)cc1S(=O)(=O)N1CCN(c2ccc(C(F)(F)F)cc2N)CC1`, the max activity (at 12 µM) is -20.1%.
Consider `COc1ccc(C(=O)Nc2cccc(C(F)(F)F)c2)cc1S(=O)(=O)O`, for which the max activity (at 26 µM) is -20.5%.
